system: VDR:RXRa (NR concentration 270 nM, RXRa partner concentration 90 nM); experiment: PBM binding z-score (relative to random genomic background probes); higher = stronger binding; sequences stand for … in GC…GCGATTGACAGCGTAGAATGAAGG
Experimental: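 Protein-binding microarray (Agilent 4x180K custom design, double-stranded 60-nt probes: 5' GC cap, 34-nt variable region, 24-nt constant primer region; full probe sequence given). Purified or IVT nuclear receptor:RXRα heterodimers (3:1 NR:RXRα, mostly 270:90 nM) or homodimers were incubated for 1 h in PBS with 2% milk and no ligand, then detected with Alexa488 antibodies. Fluorescence from o1-orientation probes (~5 replicates averaged) was converted to z-scores against 500 random hg19 background probes. Variable regions are seed direct-repeat (DR0–DR5) sites, all their single-nucleotide variants and half-site ablations.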

Row | Sequence | PBM binding z-score
1 | CCTAGCAGGCCAATCTGGGTCACTCAGGGCTTGA | 0.721
2 | AGCTCTAGGTAAAGTTCAGTGAAAGATCGATAGA | 1.08
3 | TCTGCTAGGTCAACGATGGTGAGCTAATCTGCTA | 1.15
4 | CGTCCAAGGTCAAAGGTCAGTGATGAGATGACGG | 6.62
5 | AGTCAAAGTTCACTAGGTATCGTAAGATTCAGCT | 3.89
6 | CTCGGAAGGTCGGTTGAGGTGAGTATACGGATAA | 1
7 | AGAATGAGGTTCTACGTAGATCAGGGAAGAAAGT | -0.436
8 | CCGGCTGGGGCAAGGTTACCATAACGCACAGCCA | -0.269
9 | TCTGCTAGGTCAACGATGGCCAGCTAATCTGCTA | 1.13
10 | CCTTACGGGTCAAGGGTATAGCACGGGTGGTACG | 3.22
11 | AGTCAAAGTTCAGGACGAGGTGACGTAAAGCACG | 3.27
12 | AGTCAAAGTTCATCGAGGTAACGTAAGATATGCT | 6.17
13 | TAACCTAGGTCAGATCGGGCCAGTATACGCTATA | 1.52
14 | CCTATTAGTTGACCATAAGGCCAACCGAAGCTCG | 0.724
15 | TCTCGGAGGACACAAAAGGTCAGAGCTCGACATC | 3.17
16 | ATCTTTAGGTAACCAAGTTCAGTGAATGCCGAAC | 4.36
17 | GATACAGCGTCAGCTAGAGGCCAGAGTATGGAAA | -0.922
18 | TATATTAGTTGATTAGGGCAACCGAAACAGCGGA | 0.452
19 | TCTTGTAGAGCAGCAGGTTAAGAAAGCTGGCCAA | -0.353
20 | CTAGACAGGTGAAAGGTAACTCAGTCTGGTACGC | 0.828

Row | Sequence | PBM binding z-score
21 | GCTATTAGTTGAAAAGGCAACCGAATGATTCTCG | -0.31
22 | TAGCCTAGGTCTTGGGCCAGTATACCACGCGAAC | -0.455
23 | ATCTCTAGGTAAGACTCAGTTAAGTGAAGAACGC | 0.511
24 | TCTTGTAGATCAAGCGGGTTAAGAAAGCCTGAGT | 0.54
25 | ACTAGCGGGCCAAGTTTGGGTCACTCAAACAAAG | 0.318
26 | CAAACTAGGTCACAGAGCTCAAAGTCCGTGCGTA | 3.09
27 | TCATATAGGTAAAAGGTGAAGGTCGGTGTGGTAA | 1.92
28 | TAGCCTAGGTCATTCAGGGCCCAGTATAGAAAGC | 2.8
29 | CCTTACGCGTCACGAGGTTATAGCACGACGAGCG | 0.899
30 | TTACCAAGGTAAGCTGAGGTCGTTGATCCAACTC | 2.84
31 | CGAACTAGGTCATTGACAGGACCGTGAATAGTAA | 1.51
32 | GATACAGGGTCAGCTAGGGGCCAGAGTATGGAAA | 3.31
33 | TAGCCTAGGGCATTGGGCCAGTATAGTACGCATC | -0.414
34 | GATACAGGGTCAAGGCCTGAGTACGCGTATTGAT | 4.48
35 | GGAACGAGGGTAAGTTGATAGCAGAGTTTGATGG | -0.217
36 | CCTTACGGGTCACTCCAGGTTAGAGCATCGGAGT | 3.65
37 | ACTATTAGTTGACTTAAGGCAACCGATACGACGC | 0.358
38 | TCTCGTTGGTCACGGAGGTCACACACGACGGGTA | 5.96
39 | ATACGTAGGTTAAGGGTCATTCAGGTTGGTTCGC | 5.82
40 | ATCTCTAGGTAACAAGTTCAATGAAAGAGAGGAC | 2.67
